# Experimental data reported in PubChem BioAssay AID624296 (National Center for Advancing Translational Sciences (NCATS), 2012).
# Where “and” joins values, the source holds several entries; their conditions need not be identical. Identical values can stand only once. Hit rate of the full screen: of about 350,000 compounds, about 9,900 (2.8%) were called active. Not shown: some 15% with an inconclusive outcome. Calls follow the shape of the dose curve; as a rule, active = well fitted activation curve with a large enough effect; inconclusive = small, poorly fitted or top-dose-only effect; inactive = no such curve, though single readings can be large or run the other way. Only a selection was taken, and actives are over-represented in it overall. The source holds several records for some structures; these can differ, active in one and inactive in another.
# Assay: A quantitative high throughput screen for small molecules that induce DNA re-replication in MCF 10a normal breast cells. Also: nearly all actives have a fitted effect of over 50% in size. As to activity, positive = re-replication: % of control where 0% means no effect.
# Conditions: MCF 10A DNA re-replication, Hoechst nuclear intensity, 48 h; series mostly up to 46.1 µM; activity, positive = re-replication: at the top concentration
# Potency is read from the fitted curve at half-maximal effect.
Structure (SMILES),"activity, positive = re-replication",Potency
CCOC(=O)C(CO)NC(=O)C1(NC(C)=O)CCCC1 (configuration not stated),-0.0355% (inactive),–
COc1ccc(CCC(C)N2CCc3ccccc3C2)cc1 (configuration not stated),-2.26% (inactive),–
CC(=O)c1c(N2CCN(c3ccc(F)cc3)CC2)nc(=S)n(-c2ccccc2)c1C,42.3% (inactive),–
CCCCn1nc(C(=O)Nc2cccc(C(=O)NC3CC3)c2)c2ccccc2c1=O,0.136% (inactive),–
CCOc1c(OC)cccc1C(=O)NCC1(c2ccccc2)CCCC1,–,20.6 µM (active)
CN(C(=O)c1ccc(NC(=O)Cc2cccc(NC(=O)C3CCN(C(=O)c4ccccc4)CC3)c2)cc1)C1CC1,-0.344% (inactive),–
Cc1ccc(S(=O)(=O)C2(S(=O)(=O)c3ccc(C)cc3)CCCC2)cc1,–,8.2 µM (active)
COc1ccc([C@H]2CC(=O)C=C(c3ccc(CO)cc3)C2)cc1,1% (inactive),–
O=C(NCCN1CCOCC1)c1cc(-c2cccs2)nc2ccccc12,6.61% (inactive),–
C[C@@H]1ON(C)[C@H]2C[C@H]3c4cc(N5CCN(C)CC5)ccc4CCN3C(=O)[C@@H]12,16.1% (inactive),–
CC(C)(C)OC(=O)C[C@@H]1C/C=C\C[C@@H](CC(=O)N[C@H](CO)Cc2ccccc2)C(=O)NCCOC1=O,-7.09% (inactive),–
Cc1nn(-c2ccccc2)c(C)c1C(=O)OCC(=O)NC(=O)NC1CCCCC1,5.35% (inactive),–
Cc1ccccc1-c1cc(C(=O)NCc2cccs2)n(CC2CC(c3cccnc3)=NO2)n1 (configuration not stated),-25.3% (inactive),–
O=C1c2ccccc2C(=O)C1C(=O)C1CC1,12% (inactive),–
COc1ccc(OC)c2c(N)c(C#N)c(C(F)(F)C(F)(F)F)nc12,17.3% (inactive),–
COC(=O)c1cc(-c2cccs2)nc2ccccc12,-1.79% (inactive),–
COc1cc2c(-c3ccc4c(c3)OCO4)c(-c3ccsc3)oc(=O)c2cc1OC,24.8% (inactive),–
Cc1cc(C)c[n+](-c2nc3ccccc3nc2[N-]S(=O)(=O)c2cccs2)c1,-2.95% (inactive),–
Nc1ccc2c(c1)C(=Cc1cccnc1)c1ccccc1-2,7.21% (inactive),–
COc1ccc(NS(=O)(=O)c2ccc(N3CCOCC3)c(NC(=O)/C=C/C(=O)O)c2)cc1,-2.55% (inactive),–
Fc1ccccc1COc1cccc2cccnc12,16.7% (inactive),–
O=C(NCCc1ccccc1)C1CCN(S(=O)(=O)c2ccc(Br)s2)CC1,-0.365% (inactive),–
COc1ccc(C)cc1Nc1nc(-c2c(C)[nH]c3ccccc23)cs1,–,18.4 µM (active)
CCOC(=O)c1c(NC(=O)CNC2CCCc3ccccc32)sc(C(N)=O)c1C (configuration not stated),–,16.4 µM (active)
Cc1cc(C(=O)OCC(=O)NCc2ccco2)c(C)n1-c1ccccc1,–,6.31 µM (active)

Structure (SMILES),"activity, positive = re-replication",Potency
Cc1ccc(CSc2nc(-c3ccccc3)c(C#N)c(=O)[nH]2)cc1,63.4% (inactive),–
Cc1c(C(=O)N2CCCc3ccccc32)oc2ccccc12,2.24% (inactive),–
COc1ccc(C(=O)COC(=O)CN2C(=O)C3CC=CCC3C2=O)c(OC)c1 (configuration not stated),6.24% (inactive),–
COc1cccc(C(=O)c2cc3ccc(O)cc3oc2=O)c1,11.9% (inactive),–
O=C1OCC2=C1C(c1ccc(Cl)cc1)c1cc3c(cc1O2)OCO3 (configuration not stated),29.5% (inactive),–
COC(=O)c1cc(Oc2ccc(S(=O)(=O)N3CCOCC3)cc2[N+](=O)[O-])cc(C(=O)OC)c1,2.23% (inactive),–
COc1ccc(-c2csc3ncnc(N4CCN(S(=O)(=O)c5cccc(F)c5)CC4)c23)cc1,12.9% (inactive),–
C=CCSC1=C(C#N)C(c2cc(Br)c(O)c(OC)c2)CC(=O)N1 (configuration not stated),9.73% (inactive),–
CCOC(=O)c1c(C)[nH]c2c1-c1ccccc1C(=O)C2=O,–,1.3 µM (active)
Cc1ccc(S(=O)(=O)N/N=C\c2cc3c(cc2[N+](=O)[O-])OCO3)cc1,–,23.1 µM (active)
CC(CC(=O)Nc1cc(C(F)(F)F)ccc1Cl)c1ccccc1 (configuration not stated),28.4% (inactive),–
O=C(CN1C(=O)NC2(CCCCCCC2)C1=O)NCc1ccc(F)cc1,15.7% (inactive),–
COc1cc(OC)c(C(=O)Nc2ccccc2-c2ccccc2)cc1OC,–,18.4 µM (active)
CC(=O)c1cccc(OCC(=O)OCC(=O)Nc2cc(S(=O)(=O)N3CCCCC3)ccc2C)c1,-31.7% (inactive),–
N#CCCN(C(=O)COC(=O)c1ccc2c(c1)OCCO2)c1ccccc1,-3.14% (inactive),–
COc1cc(OC)cc(C(=O)NCC(=O)OCC(=O)NC(C)CCc2ccccc2)c1 (configuration not stated),-3.97% (inactive),–
CCn1nc(C)c(/C=N/NC(=O)Cc2ccc(Cl)cc2)c1C,-0.496% (inactive),–
CC(=O)c1ccc(S(=O)(=O)NCCC(=O)N2CCN(c3ccccn3)CC2)cc1,-6.67% (inactive),–
CN(C(=O)c1cccc(NC(=O)Cc2cccc(NC(=O)C3CCCN(C(=O)C4CC4)C3)c2)c1)C1CCC1 (configuration not stated),-0.899% (inactive),–
CSc1nc(N(C)NC(=O)c2cccc(C)c2)c2ccccc2n1,–,0.231 µM (active)
CC1CN(Cc2ccco2)C(=S)N(c2ccccc2)C1=O (configuration not stated),22.6% (inactive),–
Cc1ccc(C(=O)O)c(NC=O)c1OCc1ccccc1,0.724% (inactive),–
Cc1ccc(NC(=O)C/C(N)=N/O)cc1Cl,3.94% (inactive),–
O=C(Nc1nc2c(F)cc(F)cc2s1)C1COc2ccccc2O1 (configuration not stated),5% (inactive),–
COc1ccc(CNC(=O)[C@H](Cc2c[nH]c3ccccc23)NC(C)=O)cc1OC,-1.5% (inactive),–

Structure (SMILES),"activity, positive = re-replication",Potency
Cc1ccc(-c2cc(=O)c3ccc(F)cc3[nH]2)cc1,17.8% (inactive),–
CCCC1=Nc2cc(C(=O)NCc3ccco3)ccc2Sc2ccccc21,–,8.2 µM (active)
Cc1nnc(N/N=C/c2cccs2)[nH]c1=O,-2.78% (inactive),–
COc1ccccc1CNC(=O)c1cc(=O)c2ccccc2o1,-23.8% (inactive),–
Cc1ccc(Cc2nc(-c3cccc(C)c3)no2)cc1,5.26% (inactive),–
CCCCCCCCNS(=O)(=O)CCNC1CCCCC1,-22.3% (inactive),–
O=C(Nc1ccc2ccccc2c1)Nc1ccc2snnc2c1,–,5.8 µM (active)
O=C(Nc1ccc(CN2CCOCC2)cc1)c1cc(Cl)ccc1Cl,14.9% (inactive),–
CNC[C@H]1Oc2c(NC(=O)C3CCCCC3)cccc2C(=O)N([C@H](C)CO)C[C@@H]1C,-2.79% (inactive),–
O=C1CC[C@@H]2CC3(C[C@@H]4CCN1[C@H]24)Nc1cc([N+](=O)[O-])ccc1NC3=NC1CCCCC1 (some centres not stated),-22.4% (inactive),–
c1ccc(COc2ccccc2CNCc2cccnc2)cc1,-1.98% (inactive),–
COc1ccc(CCNC(=O)COC(=O)c2ncc(Cl)c(Cl)c2Cl)cc1OC,-0.637% (inactive),–
Cc1ccc(S(=O)(=O)N(C)C)cc1NC(=O)C(C)OC(=O)c1ccc2ccccc2n1 (configuration not stated),-4.02% (inactive),–
COc1ccc(CCNC(=O)COC(=O)Cc2cccc(F)c2)cc1,2.75% (inactive),–
CN=C(Nc1cccc(S(=O)(=O)N2CCOCC2)c1)c1ccccc1,-0.997% (inactive),–
CCC1([N+](=O)[O-])COC(c2ccc(C)cc2)OC1 (configuration not stated),-3.51% (inactive),–
CC1Sc2ccc(C(=O)NCc3ccccc3Cl)cc2NC1=O (configuration not stated),-4.42% (inactive),–
CCCCNc1c(-c2cccc(Sc3ccc(OC)cc3)c2)nc2ccccn12,–,18.4 µM (active)
CCCN1C2CCCC1CC(NC(=O)NC13CC4CC(CC(C4)C1)C3)C2 (configuration not stated),1.95% (inactive),–
C#CCOCCOCCOCCNc1nc(N2CCOCC2)nc(N2CCN(C(=O)[C@H](Cc3ccc(O)cc3)n3cc(CCO)nn3)CC2)n1,9.82% (inactive),–
O=c1c(Cl)c(NC2CC2)cnn1-c1ccccc1,0.555% (inactive),–
Cc1cccc(NC(=O)c2sc3nc4c(c(-c5ccco5)c3c2N)CCC4)c1,–,13 µM (active)
Cc1ccc(C2CC(=O)NC(SCC(=O)OCc3ccccc3)=C2C#N)o1 (configuration not stated),–,20.6 µM (active)
Oc1c(Cl)cc(Cl)c(Cl)c1Cc1c(O)c(Cl)cc(Cl)c1Cl,–,inactive and 920 nM (active)
O=C(NCC1CCCCC1)NCC1CCCCC1,-1.83% (inactive),–

Structure (SMILES),"activity, positive = re-replication",Potency
COc1ccc(NC(=O)c2cccc(NC(=O)c3ccco3)c2)c(OC)c1,-2.17% (inactive),–
COc1cc(N)c(Cl)cc1C(=O)OCC(=O)c1ccc2c(c1)NC(=O)CO2,8.09% (inactive),–
NC(=O)c1cc(-c2cccnc2)nc2ccc(Br)cc12,-0.473% (inactive),–
C/C(=N\NC(=O)c1cc(-c2ccc(O)cc2)nc2ccccc12)c1cccnc1,4.37% (inactive),–
Cc1cccn2c(=O)c(/C=C(\C#N)C(N)=O)c(N3CCCCCC3)nc12,-9.87% (inactive),–
Cc1ccc(N(NC(=O)C(C)(C)O)C(=O)c2ccccc2)cc1C,-12.8% (inactive),–
O=C(Nc1nnc(-c2ccccc2)o1)c1cc(-c2cccs2)nc2ccccc12,–,2.06 µM (active)
CC(=O)c1ccc(NC(=O)C(C)OC(=O)c2ccc(NS(=O)(=O)c3ccc4[nH]c(=O)[nH]c4c3)cc2)cc1 (configuration not stated),-2.03% (inactive),–
CC1(C(=O)OCC(=O)Nc2ncc(Cl)cc2Cl)CC1(Cl)Cl (configuration not stated),1.07% (inactive),–
CCCSc1nc(NCc2ccco2)c2c3c(sc2n1)COC(C)(CC)C3 (configuration not stated),–,23.1 µM (active)
c1ccc(-n2nnnc2-c2cccnc2)cc1,-5.22% (inactive),–
CCc1nnc(NC(=O)CCCSc2nc3ccccc3[nH]2)s1,0.183% (inactive),–
O=C(CNCCC1=CCCCC1)Nc1ccccc1N1CCCCCC1,–,20.6 µM (active)
COc1ccc(/C=N/Nc2nc3ccccc3c(=O)[nH]2)cc1,0.203% (inactive),–
O=S1(=O)CSCS(=O)(=O)C1,-2.53% (inactive),–
Cc1ccc(C(CC(=O)O)NC(=O)c2ccc(S(=O)(=O)N3CCCC3)cc2)cc1 (configuration not stated),-3.45% (inactive),–
COc1cccc(C(=O)Nc2ccc(NC(=O)c3ccco3)cn2)c1,2.33% (inactive),–
Cc1ccc(CNC(=O)COC(=O)C2CCC2)cc1,-2.9% (inactive),–
FC(F)(F)c1nnc2c3ccccc3c(Cl)nn12,–,20.6 µM (active)
Cc1cc(N2CCCC2)ccc1NC(=O)COc1ccc(Cl)cc1,-0.481% (inactive),–
COc1ccc(CN(C)C(=O)Cc2c[nH]c3ccccc23)c(OC)c1OC,0.353% (inactive),–
O=C1c2ccccc2C(=O)N1CCC#Cc1ccc2cc(C3(O)CCCCC3)oc(=O)c2c1,28.8% (inactive),–
